From the supplement of paper PMC11060735
Values joined by “and” are separate entries in the source; they are usually repeats but may differ in a detail not shown here. Identical values can stand only once. Counter-ions that a name gives are not always drawn. ± gives the standard deviation of the averaged measurements. Over roughly 1,800 compounds, “GFP- (p16Ink4a-) cell count relative to negative-control wells” has its median near 0.99; the lowest 2% begin near 0.5. The sample as a whole holds a higher share of the lowest values than the screen did.

The molecules below were run on mouse p16Ink4a+/- lung fibroblasts (INKBRITE, bleomycin-injured) (assay: GFP- (p16Ink4a-) cell count relative to negative-control wells (fold of vehicle); higher = more p16Ink4a- cells surviving). Details: 1 µM; 3 days.

CCC[C@@H]1C[C@@H](C(=O)N[C@H](C(C)Cl)[C@H]2O[C@H](SC)[C@H](O)[C@@H](O)[C@H]2O)N(C)C1 (stereo partly drawn) [Clindamycin HCl] was tested, and the GFP- was 0.865 and 1.15.
For Cc1ccc(NC(=O)c2ccc(CN3CCN(C)CC3)cc2)cc1Nc1nccc(-c2cccnc2)n1 [Imatinib, Imatinib Mesylate], the GFP- was 1.04 and 0.966.
In the case of O=C(Nc1ccccc1-c1cn2c(CN3CCNCC3)csc2n1)c1cnc2ccccc2n1, the GFP- is reported as 0.752 and 0.432.
With CO/C(O)=C1\C(C)=NC(C)=C(C(=O)OCCN2CCN(C(c3ccccc3)c3ccccc3)CC2)C1c1cccc([N+](=O)[O-])c1 (stereo not drawn) [Manidipine] the GFP- was 0.985 and 0.964.

First: COC(=O)C1=C(C#N)N=C(C)/C(=C(\O)OC(C)C)C1c1cccc([N+](=O)[O-])c1 (stereo not drawn) [Nilvadipine]
Second: COCCO/C(O)=C1\C(C)=NC(C)=C(C(=O)OC(C)C)C1c1cccc([N+](=O)[O-])c1 (stereo not drawn) [Nimodipine]
The GFP- of the first is lower: 0.683 for the first, 1.06 for the second.

Going from Cc1c(CN2CCN(C(=O)[C@H](C)O)CC2)sc2c(N3CCOCC3)nc(-c3cnc(N)nc3)nc12 to CS(=O)(=O)N1CCN(Cc2cc3nc(-c4cccc5[nH]ncc45)nc(N4CCOCC4)c3s2)CC1, the GFP- rises from 0.612 to 0.676.

First: COc1ccc(-c2nc(N3CCOCC3)c3sc(CN(C)c4ncc(C(=O)NO)cn4)cc3n2)cn1 [Fimepinostat]
Second: COc1ccc(-c2ccc3ncc4c(c3c2)n(-c2ccc(N3CCNCC3)c(C(F)(F)F)c2)c(=O)n4C)cn1
The GFP- of the first is higher: 0.491 ± 0.025 for the first, 0.4 for the second.

Going from CCN(CC)CC#CCOC(=O)C(O)(c1ccccc1)C1CCCCC1 (stereo not drawn) [Oxybutynin] to CC(C)CN(C[C@@H](O)[C@H](Cc1ccccc1)NC(=O)O[C@H]1CCOC1)S(=O)(=O)c1ccc(N)cc1 [Amprenavir], the GFP- rises from 0.971 to 1.01.

Nc1ccccc1NC(=O)c1ccc(CNC(=O)OCc2cccnc2)cc1 [Entinostat] and Nc1ccccc1NC(=O)c1ccc(CNc2nccc(-c3cccnc3)n2)cc1 [Mocetinostat] are within error of each other in GFP-: 0.641 ± 0.022 for the first, 0.436 ± 0.22 for the second.

Going from c1cnc2cc3c(cc2n1)C1CNCC3C1 [Varenicline Tartrate] to Cn1cc(-c2cnn3c(N)c(Br)c([C@@H]4CCCNC4)nc23)cn1, the GFP- rises from 0.907 to 0.988.

Compared with CCCCc1ncc(/C=C(\Cc2cccs2)C(=O)O)n1Cc1ccc(C(=O)O)cc1 [Eprosartan], O=C(NC(Cc1cc(O)nc2ccccc12)C(=O)O)c1ccc(Cl)cc1 (stereo not drawn) [Rebamipide] is higher in GFP-: 0.961 for the first, 1.02 for the second.

Compared with NC(=O)N1CCC(CC(=O)N2CCC([C@H]3c4ncc(Br)cc4CCc4cc(Cl)cc(Br)c43)CC2)CC1 [Lonafarnib], C=CC(=O)Nc1cccc(Oc2nc(Nc3ccc(N4CCN(C)CC4)cc3)ncc2Cl)c1 is higher in GFP-: 0.808 for the first, 0.844 for the second.

Going from COCC(=O)NC/C=C/c1ccc2ncnc(Nc3ccc(Oc4ccc(C)nc4)c(C)c3)c2c1 to COc1cc2nccc(Oc3ccc(NC(=O)C4(C(=O)Nc5ccc(F)cc5)CC4)cc3)c2cc1OC [Cabozantinib], the GFP- falls from 1.06 to 0.824.

First: C[C@H]1C[C@@H]2[C@H]([C@@H](O)C[C@@]3(C)[C@H]2CC[C@]3(O)C(=O)CO)[C@@]2(C)C=CC(=O)C=C12 [Methylprednisolone]
Second: C[C@]12C=CC(=O)C=C1CC[C@H]1[C@@H]3C[C@@H](O)[C@](O)(C(=O)CO)[C@@]3(C)C[C@H](O)[C@@]12F [Triamcinolone]
The GFP- of the first is lower: 0.847 for the first, 0.986 for the second.

Going from CN1CCCC(n2nc(Cc3ccc(Cl)cc3)c3ccccc3c2=O)CC1 (stereo not drawn) [Azelastine, Azelastine Hydrochloride] to C=CCn1c(=O)c2cnc(Nc3ccc(N4CCN(C)CC4)cc3)nc2n1-c1cccc(C(C)(C)O)n1, the GFP- falls from 1 to 0.409.

Cc1[nH]c2ccccc2c1CCNCc1ccc(/C=C/C(=O)NO)cc1 [Panobinostat] and O=C(/C=C/c1ccc(CN(CCO)CCc2c[nH]c3ccccc23)cc1)NO [Dacinostat] are within error of each other in GFP-: 0.50294 ± 0.0002 for the first, 0.556 ± 0.066 for the second.

Compared with Cc1[nH]c2ccccc2c1CCNC(=O)c1cccs1 [N-[2-(2-methyl-1H-indol-3-yl)ethyl]thiophene-2-carboxamide], Cc1ccc(Cl)cc1N(CC(=O)Nc1c(F)cccc1F)S(C)(=O)=O is lower in GFP-: 1.11 for the first, 1.06 for the second.

Compared with Oc1cc2c(cc1O)[C@@H]1c3ccc(O)c(O)c3OC[C@]1(O)C2 [Hematoxylin], O=C1c2cccc(O)c2C(=O)c2c(O)cc(CO)cc21 [Aloe-emodin] is higher in GFP-: 0.962 for the first, 1.13 for the second.

Compared with CCO/C(O)=C1\C(C)=NC(C)=C(C(=O)OC)C1c1cccc(Cl)c1Cl (stereo not drawn) [Felodipine], CCOC(=O)[C@H](CCc1ccccc1)N[C@@H](C)C(=O)N1Cc2cc(OC)c(OC)cc2C[C@H]1C(=O)O [Moexipril] is higher in GFP-: 0.531 for the first, 0.982 for the second.

Going from O=C1NC(=O)/C(=C/c2cccc(C(F)(F)F)c2)S1 to CC1(C)CCC2=C(O1)c1ccccc1C(=O)C2=O [beta-Lapachone], the GFP- rises from 0.979 ± 0.056 to 1.08.

Going from CC(C)N(CCC(=O)c1ccc2ccccc2c1)Cc1ccccc1 to CNCC[C@@H](Oc1ccccc1C)c1ccccc1 [Atomoxetine], the GFP- rises from 0.897 ± 0.031 to 1.04.

Compared with Cc1nc(NC(=O)N2CCC[C@H]2C(N)=O)sc1-c1ccnc(C(C)(C)C(F)(F)F)c1, Cc1ccc(NC(=O)C2(c3ccc4c(c3)OC(F)(F)O4)CC2)nc1-c1cccc(C(=O)O)c1 [Lumacaftor] is higher in GFP-: 0.875 for the first, 0.94 for the second.

Going from CO[C@H]1C(=O)[C@]2(C)[C@@H](OC)C[C@H]3OC[C@@]3(OC(C)=O)[C@H]2[C@H](OC(=O)c2ccccc2)[C@]2(O)C[C@H](OC(=O)[C@H](O)[C@@H](NC(=O)OC(C)(C)C)c3ccccc3)C(C)=C1C2(C)C [Cabazitaxel] to CC(=O)O[C@@]12CO[C@@H]1C[C@H](O)[C@@]1(C)C(=O)[C@H](O)C3=C(C)[C@@H](OC(=O)[C@H](O)[C@@H](NC(=O)OC(C)(C)C)c4ccccc4)C[C@@](O)([C@@H](OC(=O)c4ccccc4)[C@H]21)C3(C)C [Docetaxel], the GFP- falls from 0.558 to 0.447.

Compared with CC(=O)O[C@H]1C(=O)[C@@]2(C)C([C@H](OC(=O)c3ccccc3)[C@]3(O)C[C@H](OC(=O)[C@H](O)[C@@H](NC(=O)c4ccccc4)c4ccccc4)C(C)=C1C3(C)C)[C@]1(OC(C)=O)CO[C@@H]1C[C@@H]2O (stereo partly drawn) [Taxol, Paclitaxel], Cc1ccc(-n2nc(C)c(N=Nc3cccc(-c4cccc(C(=O)O)c4)c3O)c2O)cc1C [Eltrombopag] is higher in GFP-: 0.505 for the first, 0.82 for the second.

First: NC(=O)N/N=C/c1ccc([N+](=O)[O-])o1 [Nitrofural]
Second: Cc1ccc(S(=O)(=O)c2ccc([N+](=O)[O-])o2)cc1
The GFP- of the first is higher: 0.939 for the first, 0.415 for the second.

Going from Cc1ccc(S(=O)(=O)/C=C/C#N)cc1 to Cc1cc(NS(=O)(=O)c2ccc(N)cc2)no1 [Sulfamethoxazole], the GFP- rises from 0.854 to 0.967.

First: Cc1ccccc1N1C(=O)c2cc(S(N)(=O)=O)c(Cl)cc2NC1C (stereo not drawn) [Metolazone]
Second: Cc1ccc([N+](=O)[O-])cc1S(=O)(=O)N(C)/N=C/c1cnc2ccc(Br)cn12
The GFP- of the first is higher: 0.905 for the first, 0.385 for the second.

Compared with Oc1ccc(-c2nc(-c3ccc(F)cc3)c(-c3ccncc3)[nH]2)cc1, CC(C)(C)Cn1c(N)nc2ccc(-c3[nH]c(C(C)(C)C)nc3-c3ccc(F)cc3)nc21 is lower in GFP-: 1.02 for the first, 0.974 for the second.

Compared with Cn1c(=O)n(-c2ccc(C(C)(C)C#N)cc2)c2c3cc(-c4cnc5ccccc5c4)ccc3ncc21 [Dactolisib], Cc1cnc(Nc2ccc(N3CCN(C)CC3)cc2)nc1Nc1cccc(S(=O)(=O)NC(C)(C)C)c1 is higher in GFP-: 0.74 for the first, 0.779 ± 0.037 for the second.

Compared with CC1CCN(CC[C@H]2CCCN2S(=O)(=O)c2cccc(O)c2)CC1, CC1CNc2c(cccc2S(=O)(=O)N[C@@H](CCCN=C(N)N)C(=O)N2CC[C@@H](C)C[C@@H]2C(=O)O)C1 (stereo partly drawn) [Argatroban] is higher in GFP-: 0.862 for the first, 1.09 for the second.

First: CCOC(=O)c1ccc(C#Cc2ccc3c(c2)C(C)(C)CCS3)nc1 [Tazarotene]
Second: CC(C(=O)O)c1ccc2c(c1)Cc1cccnc1O2 (stereo not drawn) [Pranoprofen]
The GFP- of the first is lower: 1.05 for the first, 1.17 for the second.

First: N#Cc1ccc2[nH]cc(CCCCN3CCN(c4ccc5oc(C(N)=O)cc5c4)CC3)c2c1 [Vilazodone]
Second: COC(=O)Nc1nc2cc(C(=O)c3ccc(F)cc3)ccc2[nH]1 [Flubendazole]
The GFP- of the first is higher: 1.07 for the first, 0.933 for the second.

First: O=C(O)C(O)Cc1ccc(O)c(O)c1 (stereo not drawn) [Sodium Danshensu]
Second: O=C1c2c(O)ccc(O)c2C(=O)c2c(NCCNCCO)ccc(NCCNCCO)c21 [Mitoxantrone]
The GFP- of the first is higher: 1.19 for the first, 0.503 for the second.

First: COc1nc(C)cnc1NS(=O)(=O)c1cccnc1-c1ccc(-c2nnco2)cc1 [Zibotentan]
Second: CCn1cc(-c2ccnc3[nH]c(-c4cccc(CN(C)C)c4)cc23)c(-c2ccc(NC(=O)N(C)C)cc2)n1
The GFP- of the first is higher: 1.19 for the first, 0.658 ± 0.17 for the second.

Going from COc1c2ccoc2cc2oc(=O)ccc12 [Bergapten] to COc1cc2nccc(Oc3ccc(NC(=O)Nc4cc(C)on4)c(Cl)c3)c2cc1OC [Tivozanib], the GFP- falls from 1.08 to 1.01.

Nc1ncn([C@@H]2O[C@H](CO)[C@@H](O)[C@H]2O)c(=O)n1 [5-azacytidine, Azacitidine] and COc1cc(Nc2ncc(F)c(Nc3ccc4c(n3)N(COP(=O)(O)O)C(=O)C(C)(C)O4)n2)cc(OC)c1OC [Fostamatinib] are within error of each other in GFP-: 0.758 ± 0.04 for the first, 0.771 for the second.

First: CCOC(=O)[C@H]1O[C@@H]1C(=O)N[C@@H](CC(C)C)C(=O)NCCC(C)C [Aloxistatin]
Second: CN(C)c1ccc(C(=C2C=CC(=[N+](C)C)C=C2)c2ccc(N(C)C)cc2)cc1 [Gentian Violet]
The GFP- of the first is higher: 0.833 for the first, 0.494 for the second.

Going from FC(F)c1nc2ccccc2n1-c1nc(N2CCOCC2)nc(N2CCOCC2)n1 to C#C[C@]1(O)CC[C@H]2[C@@H]3CCc4cc(OC)ccc4[C@H]3CC[C@@]21C [Mestranol], the GFP- rises from 0.711 to 1.15.

COc1cc2nccc(Oc3ccc(NC(=O)Nc4ccc(F)cc4F)c(F)c3)c2cc1OC was tested, and the GFP- was 0.466.
